The record followed here is the OligoGym collection.
Further: reference of the scale not given here.

The target of the first experiment is SLC25A3. As to the kind of experiment: pooled miR-30 sensor sort-seq; sequence = guide strand. As to conditions: shRNA.
Consider TAAATCTGAAACTCTTGCCTTA, for which the sensor-assay potency score (higher = more potent) amounted to 0.121.
In turn, TAAGTGTAACTGAGAATCCGTT returned a sensor-assay potency score (higher = more potent) of -0.605.
Same read-out and setting: with TATGGTATCTGTCTCATCCAGA the figure was 0.075.
TTTTCTTTATTCAACACAGATA displayed a sensor-assay potency score (higher = more potent) of -1.15.

The next experiment addresses SLC25A41. The description is as above. To be noted: shRNA.
Consider TAGAGCAAGTGTTCTGAGGTTC, for which the sensor-assay potency score (higher = more potent) turned out to be 0.286.
In turn, TGCATGTACACCTTGGCTCTGT gave a sensor-assay potency score (higher = more potent) of -0.291.
Same read-out and setting: with TAGACCTGCATGTACACCTTGG the figure was -0.353.
On the same count and under the same terms, then TATTCCACAGAAGTAATTCTTG, with -0.218; and TCTCGCTGCAAGATCTGCCTGG, with -0.421; and TAGACAGCCAGGTCGGTGCAGG, with -0.911.
Turning to TCCTGTGTCCAGTACCTGCTGT, the sensor-assay potency score (higher = more potent) is -0.625.
The sequence TACACCACATAGCTGATGCCAC came in with a sensor-assay potency score (higher = more potent) of -0.548.
The same measure, in the same setting: with ATACTCAGGAGCAATCTTGAGC the figure was -0.858; with TTGGTGAAGTTCGTCTTGGAGG, -1.22; with TTCAAGGTTGTTGTCATGCATG, -1.11.
Sequence TTGCACTGCTCGAATACGGAGA yielded a sensor-assay potency score (higher = more potent) of -0.376.

The target of a further experiment is SLC25A5. Described as above. As to conditions: shRNA.
In the case of TATAATGCCTTTGTATTGCTTA, the sensor-assay potency score (higher = more potent) worked out at 0.347.
Take TTCATCACGAGCAATCTTCCGC: the sensor-assay potency score (higher = more potent) was -0.132.
In the case of AGATTTGTAGATCTTAACCAGG, the sensor-assay potency score (higher = more potent) is -1.69.
Still for that read-out and setting: with TTATCTGCAGTGATCTGCTTGC the figure was 0.187; with TTCTCTTGTCCACACCACCCAG, -1.25; with TTGTATTGCTTATCTGCAGTGA, -0.0407.
TCTGCAGTGATCTGCTTGCTGG gave a sensor-assay potency score (higher = more potent) of -0.995.
Still for that read-out and setting: then TTGCAGTGTCATAGATACCGAA, with -0.793.
Still for that read-out and setting: then TACAAGACAAGCACAAAAGCAC, with 0.0644; and TCTCTTGTCCACACCACCCAGG, with -0.852.
Consider TTTGTAGATCTTAACCAGGCAG, for which the sensor-assay potency score (higher = more potent) was -0.343.
ATGGATAGGAAGTCAACCCGGC: the sensor-assay potency score (higher = more potent) is -0.119.
Consider TGCCTTTGTATTGCTTATCTGC, for which the sensor-assay potency score (higher = more potent) was -0.404.
Turning to TCGGTAGATGATAATACCCTGC, the sensor-assay potency score (higher = more potent) was -0.461.
Still for that read-out and setting: with TTGCTTCCCATTTTCAACCAGT the figure was -0.278; with TTGTATTTATCTTTGAAGGCGA, -0.168.
On the same count and under the same terms, then TGCAGTGTCATAGATACCGAAG, with -1.43; and TTCATCATACAAGACAAGCACA, with -1.02; and TTATCTTTGAAGGCGAAGTTAA, with -1.05.
Same read-out and setting: then TCACGAGCAATCTTCCGCCAGC, with -0.904; and TATCTGATGACATTGGCCAGGT, with 0.271.
In the case of TTTGTATTGCTTATCTGCAGTG, the sensor-assay potency score (higher = more potent) is -0.375.
For the sequence TTGCTTATCTGCAGTGATCTGC, the sensor-assay potency score (higher = more potent) was -0.049.
In the case of TTGTAGATCTTAACCAGGCAGT, the sensor-assay potency score (higher = more potent) was -0.456.
